Assay outcomes as filed in PubChem.
HepG2 viability: qHTS for Inhibitors of TGF-b: Cytotox Counterscreen. hit rate 0.76% among 410,000. HepG2 CAGA-GFP viability, ATP luminescence, 18 h. Potency, µM (series often up to 46.1 µM), for the others: at the highest dose activity change, negative = cytotoxicity, most hits filed as cytotoxic; further: potency means the concentration at half of the fitted maximal effect
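HepG2 CAGA-GFP cells (1000/well, DMEM with 1% FBS) received compound, then TGF-beta at 500 pg/mL final, and were incubated 18 hours at 37 degrees C. Viability was read by CellTiter-Glo luminescence. Media-only wells were set as complete cell-killing and DMSO as no toxicity.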
TDP1 cell CPT: qHTS for Inhibitors of human tyrosyl-DNA phosphodiesterase 1 (TDP1): qHTS in cells in presence of CPT. chicken DT40 Tdp1-/-;hTDP1 cells + 20 nM CPT, ATP luminescence, 48 h. Potency, µM (top dose mostly 46.2 µM), for the others: at the highest dose activity change, negative = growth inhibition, hits mostly inhibitors. hit rate 12% among 420,000. AID 686979, 2013; further: potency means the concentration at half of the fitted maximal effect; on the % scale 0 is the no-effect control and ±100 the full control effect; nearly all actives have a fitted effect of over 55% in size
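Chicken DT40 Tdp1-/- cells complemented with human TDP1, 400 cells/well, exposed to compounds plus 20 nM camptothecin for at least 48 h at 37 C; viability read as ATP content by CellTiter-Glo luminescence.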
TDP1 block: qHTS Assay for Inhibitors of Tyrosyl-DNA Phosphodiesterase (TDP1). Tyrosyl-DNA phosphodiesterase 1 (Homo sapiens), Q9NUW8. recombinant TDP1, AlphaScreen DNA substrate cleavage. Potency, µM (doses to about 130 µM), for inactives: at the highest dose activity change, negative = inhibition, usual class: inhibitors. hit rate 0.28% among 350,000; further: potency means the concentration at half of the fitted maximal effect; on the % scale 0 is the no-effect control and ±100 the full control effect; nearly all actives have a fitted effect of over 40% in size
Target sequence (Q9NUW8 whole entry, looked up): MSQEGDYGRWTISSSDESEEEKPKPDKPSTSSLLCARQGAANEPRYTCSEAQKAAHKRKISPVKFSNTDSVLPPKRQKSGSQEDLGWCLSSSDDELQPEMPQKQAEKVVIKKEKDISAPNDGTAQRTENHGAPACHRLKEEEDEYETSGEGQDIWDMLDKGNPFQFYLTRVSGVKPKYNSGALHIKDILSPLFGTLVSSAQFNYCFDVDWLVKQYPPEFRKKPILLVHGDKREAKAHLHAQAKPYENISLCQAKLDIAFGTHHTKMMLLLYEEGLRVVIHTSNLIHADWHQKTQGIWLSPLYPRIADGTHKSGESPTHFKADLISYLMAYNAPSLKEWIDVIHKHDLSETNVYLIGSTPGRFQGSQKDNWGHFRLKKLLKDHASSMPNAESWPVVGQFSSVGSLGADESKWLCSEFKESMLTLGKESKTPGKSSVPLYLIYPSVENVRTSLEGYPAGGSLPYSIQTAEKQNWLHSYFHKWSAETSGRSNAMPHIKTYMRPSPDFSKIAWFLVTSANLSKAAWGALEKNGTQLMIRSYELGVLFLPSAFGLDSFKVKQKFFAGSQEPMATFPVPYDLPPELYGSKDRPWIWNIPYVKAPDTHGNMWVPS
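E. coli-derived human Tdp1, 1 nM final. Cpd preinc 15 min RT; substrate 15 nM final, 5 min RT; AS bead mix 10 ug/ml final, 10 min RT. Signal loss = tyrosine-FITC cleavage. No-enzyme wells = max signal.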
TDP1 cell noCPT: qHTS for Inhibitors of human tyrosyl-DNA phosphodiesterase 1 (TDP1): qHTS in cells in absence of CPT | DT40 Tdp1-/- hTDP1 cells, no CPT, ATP luminescence, 48 h | Potency, µM (titrated, usually from 46.2 µM), for inactives: at the top dose activity change, negative = growth inhibition, actives largely listed as inhibitors | hit rate 15% among 420,000; further: potency means the concentration at half of the fitted maximal effect; on the % scale 0 is the no-effect control and ±100 the full control effect; nearly all actives have a fitted effect of over 55% in size
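A cellular qHTS used chicken DT40 cells lacking endogenous Tdp1 but carrying stably transfected human TDP1. Compounds were applied without camptothecin, and cell growth kinetics were judged by ATP-dependent luminescence after ≥48 hr.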
TGFb SMAD3 inh: qHTS for Inhibitors of TGF-b; HepG2 CAGA-GFP TGF-b/SMAD3 reporter, GFP fluorescence, 18 h; TGF-beta stimulated, 500 pg/mL final; Potency, µM (titrated, usually from 46.1 µM), for the others: top-dose activity, negative = inhibition, actives largely listed as inhibitors; hit rate 1.2% among 410,000; further: potency means the concentration at half of the fitted maximal effect; on the % scale 0 is the no-effect control and ±100 the full control effect; nearly all actives have a fitted effect of over 65% in size
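TGF-beta reporter screen: HEPG2 CAGA-GFP, 1% FBS, 500 pg/mL TGF-beta final, 18 h; per-cell GFP summed per well; curves fitted and categorized by class.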
IL-1B inflam inh: qHTS for Inhibitors of Inflammasome Signaling: IL-1-beta AlphaLISA Primary Screen; THP-1 LPS/ATP IL-1B secretion, AlphaLISA, 16 h; stronger effect = lower value; activity change, % at 57.5 µM; hit rate 4.7% among 360,000; AID 743279, 2014; in the data active means activity change below about -50%; inconclusive means mostly about -30% to -49%; further: on the % scale 0 is the no-effect control and ±100 the full control effect
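THP-1 cells pretreated 1 hr with compounds (up to 57.5 uM final), then stimulated with LPS (250 ng/mL final) plus ATP (1.25 mM final); secreted IL-1B measured by AlphaLISA after 16 hr, decreased signal indicating inhibition.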
* = called active by the depositor; [ ] = remark or other dose. In the library only some 19% were active in any assay of this set; here they are far more common. Unless noted, the call rests on the fitted dose curve; in most records, active means well fitted curve in the direction sought with a large enough effect; inconclusive means small, poorly fitted or top-dose-only effect, or another doubt; inactive means no such curve, though single readings can be large; an effect the other way counts as inactive or inconclusive.

What do the screens show for `COc1cc(-c2noc(C3CCCN(C(=O)c4c(F)cccc4F)C3)n2)cc(OC)c1OC` (centres undefined)?
HepG2 viability: -26.0%; TDP1 cell CPT: inconclusive; TDP1 cell noCPT: 20.6µM*; TGFb SMAD3 inh: -2.8%; IL-1B inflam inh: -15.9

Results for Cc1ccc(SCCC(=O)Nc2ccc(Br)c(C)c2)cc1 ?
HepG2 viability: -26.6%; TDP1 cell CPT: 7.1%; TDP1 block: -3.0%; TDP1 cell noCPT: 5.5%; TGFb SMAD3 inh: inconclusive; IL-1B inflam inh: -107.6*

What do the screens show for `CC(=O)N1CCc2c(sc3c2c(=O)n(Cc2ccccc2)c(=O)n3CC(=O)Nc2ccc(C)c(F)c2)C1`?
HepG2 viability: -18.1%; TDP1 cell CPT: inconclusive; TDP1 block: 2.9%; TDP1 cell noCPT: inconclusive; TGFb SMAD3 inh: inconclusive

What do the screens show for `COc1ccc(C(=O)Nn2c(CC(C)C)nc3cc(Cl)ccc3c2=O)c(OC)c1`?
HepG2 viability: -19.3%; TDP1 cell CPT: inconclusive; TDP1 cell noCPT: 20.6µM*; TGFb SMAD3 inh: inconclusive; IL-1B inflam inh: 23.7

What do the screens show for `O=C(NCCc1ccccc1)c1cnc2ccccc2n1`?
HepG2 viability: -7.8%; TDP1 cell CPT: inconclusive; TDP1 cell noCPT: -17.9%; TGFb SMAD3 inh: -9.0%; IL-1B inflam inh: 7.5

What do the screens show for `CCN(CC(O)Cn1c2ccccc2c2ccccc21)S(=O)(=O)c1ccc(F)cc1` (centres undefined)?
HepG2 viability: -93.1%; TDP1 cell CPT: inconclusive; TDP1 block: 4.2%; TDP1 cell noCPT: inconclusive; TGFb SMAD3 inh: inconclusive; IL-1B inflam inh: inconclusive

Results for O=C1CC2(CCN(C(=O)c3ccc(F)c(F)c3)CC2)Oc2ccccc21 ?
HepG2 viability: 5.8%; TDP1 cell CPT: 29.1µM*; TDP1 block: -7.5%[0.505 µM]; TDP1 cell noCPT: inconclusive; TGFb SMAD3 inh: 2.7%; IL-1B inflam inh: -10.8

What do the screens show for `Cn1nc(-c2ccccc2)c(N2CCCCC2)cc1=O`?
HepG2 viability: 13.2%; TDP1 cell CPT: -3.9%; TDP1 block: -1.8%; TDP1 cell noCPT: inconclusive; TGFb SMAD3 inh: 28.1%; IL-1B inflam inh: -4.5

How did Cc1ccc(S(=O)(=O)NC(CC(=O)OCc2ccccc2)C(=O)OCc2ccccc2)cc1 (centres undefined) do in these assays?
HepG2 viability: -19.6%; TDP1 cell CPT: -25.6%; TDP1 cell noCPT: inconclusive; TGFb SMAD3 inh: -9.2%; IL-1B inflam inh: 15.0

How did COc1ccc(NC(=O)CN2CCCN(S(=O)(=O)c3ccc(Br)cc3)CC2)c(OC)c1 do in these assays?
HepG2 viability: -25.5%; TDP1 cell CPT: inconclusive; TDP1 block: 3.2%; TDP1 cell noCPT: 23.1µM*; TGFb SMAD3 inh: inconclusive

What do the screens show for `O=C(c1cc2ccccc2oc1=O)N1CCCN(C(=O)c2cc3ccccc3oc2=O)CC1`?
HepG2 viability: 7.9%; TDP1 cell CPT: 0.4%; TDP1 cell noCPT: 8.1%; TGFb SMAD3 inh: -4.3%; IL-1B inflam inh: 9.7

What do the screens show for `Cc1ccccc1NC(=O)CC1SC(=O)N(c2ccccc2)C1=O` (centres undefined)?
HepG2 viability: -23.6%; TDP1 cell CPT: 6.51µM*; TDP1 block: 4.5%; TDP1 cell noCPT: 4.61µM*; TGFb SMAD3 inh: -27.1%; IL-1B inflam inh: 24.7

What do the screens show for `Cc1ccc(C2Oc3ccccc3C3=C2C(c2cccs2)n2ncnc2N3)cc1` (centres undefined)?
HepG2 viability: -23.6%; TDP1 cell CPT: inconclusive; TDP1 block: 9.2%; TDP1 cell noCPT: inconclusive; TGFb SMAD3 inh: 0.0%; IL-1B inflam inh: 21.6

Results for O=C(NCc1ccccc1F)C1CCCN(C(=O)N2CCOc3ccccc32)C1 (centres undefined) ?
HepG2 viability: -18.0%; TDP1 cell CPT: -24.0%; TDP1 block: 3.9%; TDP1 cell noCPT: inconclusive; TGFb SMAD3 inh: -25.7%

How did Clc1ccc(-c2nc3ccccc3n2OCc2ccccc2)cc1 do in these assays?
HepG2 viability: 3.4%; TDP1 cell CPT: 20.6µM*; TDP1 block: -1.0%; TDP1 cell noCPT: 20.6µM*; TGFb SMAD3 inh: 20.1%; IL-1B inflam inh: 11.0

Results for O=C(NCCCCc1ccccc1)c1cccc(NC(=O)C2CCCCC2)c1 ?
HepG2 viability: -10.9%; TDP1 cell CPT: inconclusive; TDP1 cell noCPT: 25.9µM*; TGFb SMAD3 inh: -16.9%; IL-1B inflam inh: 0.0

What do the screens show for `CCN(c1cccc(C)c1)S(=O)(=O)c1cc(Br)cc2c1N(C(C)=O)C(C)C2` (centres undefined)?
HepG2 viability: -14.2%; TDP1 cell CPT: 23.1µM*; TDP1 block: 2.9%; TDP1 cell noCPT: 20.6µM*; TGFb SMAD3 inh: inconclusive

What do the screens show for `O=C(Nc1scc(-c2ccccc2)c1C(=O)O)c1ccccc1Cl`?
HepG2 viability: 2.3%; TDP1 cell CPT: 4.6%; TDP1 cell noCPT: -1.0%; TGFb SMAD3 inh: 3.1%; IL-1B inflam inh: -21.3

How did CC(C)(C)c1ccc(NC(=O)C(=O)C2C(=O)Nc3ccccc32)cc1 (centres undefined) do in these assays?
HepG2 viability: 6.6%; TDP1 cell CPT: inconclusive; TDP1 block: 3.8%; TDP1 cell noCPT: 13µM*; TGFb SMAD3 inh: 16.5%; IL-1B inflam inh: 29.4

Results for CC(C)Cc1nc(N2CCN(C(=O)c3ccco3)CC2)c(C#N)c2c1CCCC2 ?
HepG2 viability: -45.9%; TDP1 cell CPT: 23.1µM*; TDP1 block: 7.1%; TDP1 cell noCPT: inconclusive; TGFb SMAD3 inh: inconclusive; IL-1B inflam inh: -27.3

How did CC1=CC2=NC(=O)/C(=C\c3cc(C)n(-c4cccc(Cl)c4)c3C)C(=N)N2O1 do in these assays?
HepG2 viability: 0.8%; TDP1 cell CPT: inconclusive; TDP1 block: 5.3%; TDP1 cell noCPT: 9.2µM*; TGFb SMAD3 inh: 20.9%; IL-1B inflam inh: 0.9

What do the screens show for `Cc1ccccc1-c1noc(CCC(=O)NCc2ccco2)n1`?
HepG2 viability: -1.2%; TDP1 cell CPT: 2.0%; TDP1 cell noCPT: 2.9%; TGFb SMAD3 inh: -10.3%; IL-1B inflam inh: 11.7

How did COc1ccc(NC(=O)N2CC[C@@]3(CCCN(C(=O)c4csnn4)C3)C2)cc1 do in these assays?
TDP1 cell CPT: 1.5%; TDP1 cell noCPT: -14.3%

How did Nc1cc(Cl)ccc1N1C(=O)CCC1=O do in these assays?
HepG2 viability: 0.3%; TDP1 cell CPT: 1.4%; TDP1 block: 7.6%; TDP1 cell noCPT: 5.9%; TGFb SMAD3 inh: 4.0%; IL-1B inflam inh: 25.8
